Data: PubChem BioAssay (EPA / NIEHS)
Results filed as inconclusive are left out. The source made the active and inactive calls. The calls were made as follows, unless noted: active = hit-call score of the fitted dose curve at least 0.9, where 1 is the maximum; inactive = score below 0.9.

Tests used:
[1] = ATG_PBREM_CIS: Attagene CIS-FACTORIAL HepG2 Assay for human Phenobarbital-responsive Enhancer Module (PBREM) (AID 2282955); conditions: HepG2 PBREM cis-reporter, Attagene multiplexed transcription; actives raise or lower the signal
How it was run: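 Cells were transfected with cis-element reporter units and treated for 24 h, after which RNA was extracted and reporter transcripts measured by RT-PCR and capillary electrophoresis.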

[2] = ATG_PXRE_CIS: Attagene CIS-FACTORIAL HepG2 Assay for human Pregnane X Receptor Element (PXRE) (AID 2282957); conditions: HepG2 Attagene CIS-FACTORIAL PXRE reporter, mRNA; actives raise or lower the signal
How it was run: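 HepG2 cells transiently transfected with cis-element-driven multiplexed reporter units; after 24 h chemical exposure, reporter mRNA measured by RT-PCR, 6-FAM labelling, HpaI digestion and capillary electrophoresis. Bidirectional fitting relative to DMSO.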

[3] = ATG_PPRE_CIS: Attagene CIS-FACTORIAL HepG2 Assay for human Peroxisome Proliferator-activated Response Element (PPRE) (AID 2282958); conditions: HepG2 PPRE cis-element reporter, Attagene transcription factor profiling; actives raise or lower the signal
How it was run: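 In this cell-based multiplex, a PPRE cis element drives a reporter sequence in transiently transfected HepG2 cells. Following 24 h treatment, labeled cDNA amplicons are sized and quantified by capillary electrophoresis, with DMSO defining baseline.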

[4] = ATG_RORE_CIS: Attagene CIS-FACTORIAL HepG2 Assay for human RAR-related Orphan Receptor Element (RORE) (AID 2282959); conditions: HepG2 Attagene cis-factorial RORE reporter, mRNA; actives raise or lower the signal
How it was run: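 Endogenous factor activity at a cis response element is read as reporter transcript levels in HepG2 cells, 24 h post-dose. Transcripts are quantified by RT-PCR with capillary electrophoresis, and data fitted in both directions against DMSO.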

[5] = ATG_Sox_CIS: Attagene CIS-FACTORIAL HepG2 Assay for human SRY-box transcription factor (SOX) (AID 2282960); conditions: HepG2 Attagene cis-factorial SOX reporter, mRNA; actives raise or lower the signal
How it was run: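 Measures mRNA induction of a SOX1-associated reporter in HepG2 after 24 h dosing. Fluorescently labelled RT-PCR fragments are separated by capillary electrophoresis, and gain or loss relative to DMSO control is fitted.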

[6] = target: Transcription factor Sp1 (Homo sapiens) (UniProt P08047); experiment: ATG_Sp1_CIS: Attagene CIS-FACTORIAL HepG2 Assay for human Specificity Protein 1 (Sp1) (AID 2282961); conditions: HepG2 Sp1 cis-reporter transcription, actives raise or lower the signal
Transcription factor Sp1 (Homo sapiens), sequence (P08047 whole entry, looked up): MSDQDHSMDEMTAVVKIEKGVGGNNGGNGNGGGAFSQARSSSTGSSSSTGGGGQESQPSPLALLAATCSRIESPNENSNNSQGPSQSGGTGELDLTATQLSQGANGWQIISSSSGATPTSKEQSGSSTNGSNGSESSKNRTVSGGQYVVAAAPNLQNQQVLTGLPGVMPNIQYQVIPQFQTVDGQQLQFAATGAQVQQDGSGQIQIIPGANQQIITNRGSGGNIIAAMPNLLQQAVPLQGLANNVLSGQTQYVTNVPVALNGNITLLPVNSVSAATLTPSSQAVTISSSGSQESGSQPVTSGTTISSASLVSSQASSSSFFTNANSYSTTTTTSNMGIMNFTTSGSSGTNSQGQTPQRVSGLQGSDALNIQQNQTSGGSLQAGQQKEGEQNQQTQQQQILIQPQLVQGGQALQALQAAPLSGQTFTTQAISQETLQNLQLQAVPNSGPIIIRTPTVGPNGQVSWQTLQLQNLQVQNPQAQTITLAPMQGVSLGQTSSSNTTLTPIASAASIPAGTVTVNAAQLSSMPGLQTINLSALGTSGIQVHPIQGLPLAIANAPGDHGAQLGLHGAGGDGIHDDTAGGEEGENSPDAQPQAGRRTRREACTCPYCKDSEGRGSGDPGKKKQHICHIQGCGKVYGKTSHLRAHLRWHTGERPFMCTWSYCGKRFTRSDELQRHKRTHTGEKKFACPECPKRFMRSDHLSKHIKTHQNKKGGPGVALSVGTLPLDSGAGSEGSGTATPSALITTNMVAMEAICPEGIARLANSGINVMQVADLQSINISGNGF
How it was run: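 Cells: HepG2, transiently transfected with cis-regulated multiplexed reporters. Exposure: 24 h. Detection: reporter transcripts amplified, fluorescently labeled, restriction-digested and sized by capillary electrophoresis. Analysis: bidirectional fit relative to DMSO.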

[7] = ATG_SREBP_CIS: Attagene CIS-FACTORIAL HepG2 Assay for human Sterol Regulatory Element Binding (SREBP) (AID 2282962); conditions: HepG2 Attagene cis-factorial SREBP reporter, mRNA; actives raise or lower the signal
How it was run: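 HepG2 cells transiently transfected with multiplexed cis-promoter reporter units sensing endogenous transcription factors; reporter mRNA measured 24 h after dosing by RT-PCR, 6-FAM labeling, HpaI digestion and capillary electrophoresis. Bidirectional fit versus DMSO.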

[8] = target: Signal transducer and activator of transcription 3 (Homo sapiens) (UniProt P40763); experiment: ATG_STAT3_CIS: Attagene CIS-FACTORIAL HepG2 Assay for human Signal Transducer and Activator of Transcription 3 (STAT3) (AID 2282963); conditions: HepG2, Attagene cis-factorial STAT3 reporter transcription; actives raise or lower the signal
Signal transducer and activator of transcription 3 (Homo sapiens), sequence (P40763 whole entry, looked up): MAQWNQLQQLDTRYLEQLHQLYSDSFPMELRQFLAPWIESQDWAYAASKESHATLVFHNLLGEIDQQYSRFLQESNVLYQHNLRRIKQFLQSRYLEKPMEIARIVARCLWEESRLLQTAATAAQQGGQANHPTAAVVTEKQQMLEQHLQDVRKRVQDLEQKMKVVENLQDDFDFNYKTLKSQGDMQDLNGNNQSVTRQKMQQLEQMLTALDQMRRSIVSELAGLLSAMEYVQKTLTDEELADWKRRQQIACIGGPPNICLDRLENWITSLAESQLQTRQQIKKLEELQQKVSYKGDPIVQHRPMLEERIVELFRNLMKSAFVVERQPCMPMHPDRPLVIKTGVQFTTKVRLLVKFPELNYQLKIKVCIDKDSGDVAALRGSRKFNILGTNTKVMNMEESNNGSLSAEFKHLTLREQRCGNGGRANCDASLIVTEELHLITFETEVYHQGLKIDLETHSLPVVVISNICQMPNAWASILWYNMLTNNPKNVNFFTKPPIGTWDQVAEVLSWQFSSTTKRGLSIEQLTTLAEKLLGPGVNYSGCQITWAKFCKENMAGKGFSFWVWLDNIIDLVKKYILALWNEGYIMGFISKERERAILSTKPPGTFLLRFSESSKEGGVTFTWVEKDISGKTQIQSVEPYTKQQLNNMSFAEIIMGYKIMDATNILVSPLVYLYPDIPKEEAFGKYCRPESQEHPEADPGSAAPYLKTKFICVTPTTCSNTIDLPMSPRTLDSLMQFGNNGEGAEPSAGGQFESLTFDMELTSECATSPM
How it was run: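 HepG2 cells transiently transfected with cis-element-driven multiple reporter transcription units; after 24 h chemical exposure, reporter mRNA measured by RT-PCR, 6-FAM primer-extension labelling, HpaI digestion and capillary electrophoresis. Bidirectional fitting versus DMSO baseline.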

[9] = ATG_TA_CIS: Attagene CIS-FACTORIAL HepG2 Assay for human TA Basal Promoter (AID 2282964); conditions: HepG2 Attagene CIS-factorial TA basal promoter reporter; actives raise or lower the signal
How it was run: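 Multiplexed mRNA reporter assay, HepG2, 24 h. Reporter cDNA amplified, 6-FAM primer-extended, HpaI-cut, CE-sized; DMSO = negative control and baseline.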

[10] = ATG_TCF_b_cat_CIS: Attagene CIS-FACTORIAL HepG2 Assay for human T-Cell-Factor with beta-catenin (TCF/b-cat) (AID 2282965); conditions: HepG2 TCF/beta-catenin cis-reporter transcription, actives raise or lower the signal
How it was run: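 HepG2 cells transiently transfected with multiple cis-promoter-regulated reporter transcription units, so endogenous transcription factor activity is measured. Reporter mRNA read 24 hours after dosing by RT-PCR, fluorescent labelling and capillary electrophoresis; bidirectional fitting against DMSO.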

[11] = ATG_TAL_CIS: Attagene CIS-FACTORIAL HepG2 Assay for human TAL Basal Promoter (AID 2282966); conditions: HepG2 Attagene cis-factorial TAL promoter reporter; actives raise or lower the signal;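 also: background control endpoint measuring basal TAL promoter reporter mRNA not a specific factor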
How it was run: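 HepG2 cells transiently transfected with multiplexed cis-promoter reporter units, dosed 24 h. Reporter mRNA quantified by RT-PCR, 6-FAM labelling, HpaI digestion and capillary electrophoresis; TAL basal promoter serves as background control, fitted bidirectionally versus DMSO.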

[12] = ATG_TGFb_CIS: Attagene CIS-FACTORIAL HepG2 Assay for human Transforming Growth Factor (TGF) (AID 2282967); conditions: HepG2 Attagene CIS TGFb reporter, mRNA transcription; actives raise or lower the signal
How it was run: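 Transcript-level reporter readout: HepG2 transfectants, 24 h exposure, RNA to cDNA, reporter-specific PCR, fluorescent primer extension, capillary sizing against ROX standards. Gain- or loss-of-signal relative to DMSO.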

[13] = ATG_VDRE_CIS: Attagene CIS-FACTORIAL HepG2 Assay for human Vitamin D Receptor Element (VDRE) (AID 2282968); conditions: HepG2 VDRE cis-reporter transcription, actives raise or lower the signal
How it was run: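 HepG2 cells transiently transfected with cis-element reporter units, dosed 24 h; reporter mRNA measured by RT-PCR, 6-FAM labeling, HpaI digestion and capillary electrophoresis. Activity fitted bidirectionally against DMSO baseline.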

[14] = target: Nuclear receptor subfamily 1 group I member 3 (Homo sapiens) (UniProt Q14994); experiment: ATG_CAR_TRANS: Attagene TRANS-FACTORIAL HepG2 Assay for human Constitutive Androstane Receptor (CAR) (AID 2282969; active = hit-call score of the fitted dose curve at least 0.9, where 1 is the maximum;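 also: activators raise reporter mRNA above DMSO so AC50 marks induction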); conditions: HepG2 Attagene TRANS-FACTORIAL CAR reporter
Nuclear receptor subfamily 1 group I member 3 (Homo sapiens), sequence (Q14994 whole entry, looked up, the tested form may be a part): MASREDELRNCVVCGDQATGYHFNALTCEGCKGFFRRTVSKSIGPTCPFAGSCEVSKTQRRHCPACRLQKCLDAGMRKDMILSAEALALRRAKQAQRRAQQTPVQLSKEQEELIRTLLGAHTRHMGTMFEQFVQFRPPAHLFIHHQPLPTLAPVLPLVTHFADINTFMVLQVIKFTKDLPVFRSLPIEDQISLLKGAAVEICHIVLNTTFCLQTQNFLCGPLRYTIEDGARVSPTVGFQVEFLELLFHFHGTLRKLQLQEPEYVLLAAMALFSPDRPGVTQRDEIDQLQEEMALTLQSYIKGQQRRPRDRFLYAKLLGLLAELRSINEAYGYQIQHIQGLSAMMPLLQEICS
How it was run: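 HepG2 cells transiently transfected with multiplexed GAL4-UAS reporter units expressing chimeric NR-Gal4 proteins; compound exposure 24 h. Reporter mRNA measured by RT-PCR, 6-FAM labelling, HpaI digestion and capillary electrophoresis; gain-of-signal fitted against DMSO baseline.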

[15] = target: X-box-binding protein 1 (Homo sapiens) (UniProt P17861); experiment: ATG_Xbp1_CIS: Attagene CIS-FACTORIAL HepG2 Assay for human X-box Binding Protein 1 (XBP1) (AID 2282972); conditions: HepG2 XBP1 cis-element reporter, Attagene multiplex; actives raise or lower the signal
X-box-binding protein 1 (Homo sapiens), sequence (P17861 whole entry, looked up): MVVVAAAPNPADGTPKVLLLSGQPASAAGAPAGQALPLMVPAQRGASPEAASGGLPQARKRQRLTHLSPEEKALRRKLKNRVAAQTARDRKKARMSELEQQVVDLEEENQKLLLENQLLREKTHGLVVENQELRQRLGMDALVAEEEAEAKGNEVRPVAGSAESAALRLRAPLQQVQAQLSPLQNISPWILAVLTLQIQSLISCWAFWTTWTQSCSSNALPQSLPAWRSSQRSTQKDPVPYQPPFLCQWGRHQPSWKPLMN
How it was run: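 HepG2 cells transiently transfected with multiple cis-element reporter units report endogenous TF activity; 24 h exposure, then reporter mRNA measured by RT-PCR, 6-FAM labelling, HpaI digestion and capillary electrophoresis. Bidirectional fitting versus DMSO.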

[16] = ATG_M_19_TRANS: Attagene TRANS-FACTORIAL HepG2 Assay for M19 Transcription Factor (Internal Marker) (AID 2282974; active = hit-call score of the fitted dose curve at least 0.9, where 1 is the maximum); conditions: HepG2 Attagene TRANS-FACTORIAL M19 internal marker reporter
How it was run: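 Reporter mRNA induction was measured in transfected HepG2 cells 24 h after dosing. Endpoint fitted upward relative to DMSO and serves as a background control within the multiplexed TRANS panel.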

[17] = target: Estrogen receptor (Homo sapiens) (UniProt P03372); experiment: ATG_ERa_TRANS: Attagene TRANS-FACTORIAL HepG2 Assay for human Estrogen Receptor alpha (ERa) (AID 2282970; active = hit-call score of the fitted dose curve at least 0.9, where 1 is the maximum); conditions: HepG2 Attagene TRANS ERa GAL4 reporter, mRNA
Estrogen receptor (Homo sapiens), sequence (P03372 whole entry, looked up, the tested form may be a part): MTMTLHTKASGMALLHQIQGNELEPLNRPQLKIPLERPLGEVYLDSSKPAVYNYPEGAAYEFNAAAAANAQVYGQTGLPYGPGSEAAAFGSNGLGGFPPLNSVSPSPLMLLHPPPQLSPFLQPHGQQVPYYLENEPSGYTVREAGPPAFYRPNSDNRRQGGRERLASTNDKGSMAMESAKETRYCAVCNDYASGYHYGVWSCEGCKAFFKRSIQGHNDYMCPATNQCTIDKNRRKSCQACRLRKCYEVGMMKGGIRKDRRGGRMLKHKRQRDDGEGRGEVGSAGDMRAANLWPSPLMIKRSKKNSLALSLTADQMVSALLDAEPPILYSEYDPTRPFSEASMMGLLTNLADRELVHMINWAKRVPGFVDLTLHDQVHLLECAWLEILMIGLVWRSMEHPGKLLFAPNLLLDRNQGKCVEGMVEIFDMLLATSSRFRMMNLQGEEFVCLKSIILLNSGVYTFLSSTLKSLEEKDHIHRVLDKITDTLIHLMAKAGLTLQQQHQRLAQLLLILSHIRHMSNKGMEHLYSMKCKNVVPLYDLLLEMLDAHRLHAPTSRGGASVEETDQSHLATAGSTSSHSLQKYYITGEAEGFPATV
How it was run: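 HepG2 cells transiently transfected with multiplexed GAL4-UAS reporter units read out chimeric NR-Gal4 activity. After 24 h compound exposure, reporter mRNA was quantified by RT-PCR, 6-FAM labeling, HpaI digestion and capillary electrophoresis, relative to DMSO.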

[18] = ATG_GAL4_TRANS: Attagene TRANS-FACTORIAL HepG2 Assay for GAL4 (Internal Marker) (AID 2282976; active = hit-call score of the fitted dose curve at least 0.9, where 1 is the maximum); conditions: HepG2 Attagene TRANS GAL4 internal marker reporter
How it was run: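 Background-control readout: GAL4-UAS reporter transcript in transiently transfected HepG2 cells after 24 h compound exposure. Measured by RT-PCR, 6-FAM primer extension, HpaI digest and capillary electrophoresis; gain-of-signal fit versus DMSO.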

[19] = target: Steroid hormone receptor ERR1 (Homo sapiens) (UniProt P11474); experiment: ATG_ERRa_TRANS: Attagene TRANS-FACTORIAL HepG2 Assay for human Estrogen-Related Receptor alpha (ERRa) (AID 2282971; active = hit-call score of the fitted dose curve at least 0.9, where 1 is the maximum); conditions: HepG2 Attagene TRANS reporter, ERRa transactivation
Steroid hormone receptor ERR1 (Homo sapiens), sequence (P11474 whole entry, looked up, the tested form may be a part): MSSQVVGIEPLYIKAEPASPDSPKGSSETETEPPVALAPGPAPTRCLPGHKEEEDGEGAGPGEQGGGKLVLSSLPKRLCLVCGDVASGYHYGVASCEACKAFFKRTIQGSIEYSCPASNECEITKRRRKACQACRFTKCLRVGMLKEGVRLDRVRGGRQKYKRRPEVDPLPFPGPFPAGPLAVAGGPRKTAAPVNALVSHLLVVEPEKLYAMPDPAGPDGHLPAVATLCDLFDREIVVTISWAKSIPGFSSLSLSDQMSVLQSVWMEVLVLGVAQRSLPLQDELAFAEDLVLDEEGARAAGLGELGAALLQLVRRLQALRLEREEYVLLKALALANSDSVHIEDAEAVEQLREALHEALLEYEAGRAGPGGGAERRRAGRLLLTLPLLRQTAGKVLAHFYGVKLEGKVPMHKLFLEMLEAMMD
How it was run: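 HepG2 cells transiently transfected with GAL4-UAS reporter units and chimeric NR-Gal4 constructs; after 24 hour compound incubation, reporter mRNA quantified by RT-PCR, fluorescent labelling and capillary electrophoresis, gain of signal versus DMSO.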

[20] = target: Paired box protein Pax-6 (Homo sapiens) (UniProt P26367); experiment: ATG_Pax6_CIS: Attagene CIS-FACTORIAL HepG2 Assay for human Paired Box 6 (PAX6) (AID 2282956); conditions: HepG2 CIS-FACTORIAL PAX6 reporter transcription, RNA readout; actives raise or lower the signal
Paired box protein Pax-6 (Homo sapiens), sequence (P26367 whole entry, looked up): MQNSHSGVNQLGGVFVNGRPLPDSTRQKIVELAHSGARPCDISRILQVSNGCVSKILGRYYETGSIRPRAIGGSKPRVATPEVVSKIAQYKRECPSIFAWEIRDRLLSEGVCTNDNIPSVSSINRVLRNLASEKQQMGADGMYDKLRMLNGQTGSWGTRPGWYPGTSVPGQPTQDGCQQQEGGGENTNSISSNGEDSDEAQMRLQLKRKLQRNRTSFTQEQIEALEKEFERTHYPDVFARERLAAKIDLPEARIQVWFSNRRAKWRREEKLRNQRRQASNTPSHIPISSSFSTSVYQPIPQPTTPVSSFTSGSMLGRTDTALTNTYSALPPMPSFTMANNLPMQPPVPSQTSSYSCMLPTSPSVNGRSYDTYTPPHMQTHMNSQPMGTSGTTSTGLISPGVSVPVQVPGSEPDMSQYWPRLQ
How it was run: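 HepG2 cells transiently transfected with cis-promoter-driven multiplexed reporter units sensing endogenous transcription factor activity; 24 h chemical exposure. Reporter mRNA quantified by RT-PCR, 6-FAM labelling, HpaI digestion and capillary electrophoresis; bidirectional fit versus DMSO baseline.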

Measured: AC50

CCCCCCCCCCCCCC(=O)OCC
inactive: [1] | [2] | [3] | [4] | [5] | [6] | [7] | [8] | [9] | [10] | [11] | [12] | [13] | [14] | [15] | [16]

C=C(C)C(=O)OCCN(C)C
inactive: [1] | [2] | [3] | [4] | [5] | [7] | [8] | [9] | [10] | [11] | [12] | [13] | [14] | [17] | [15] | [16] | [18]

CC/C=C\CCOC(C)OCC (stereo not given)
inactive: [1] | [2] | [3] | [4] | [5] | [6] | [7] | [8] | [10] | [11] | [13] | [14] | [17] | [15] | [18]

CC1COC(=O)O1 (stereo not given)
active: [2] 40.3 µM | [15] 0.0103 µM
inactive: [1] | [4] | [5] | [6] | [7] | [8] | [9] | [10] | [11] | [13] | [14] | [19] | [18]

CCC(C)(C)C1CCC(=O)CC1
active: [2] 5.24 µM
inactive: [20] | [3] | [4] | [5] | [6] | [7] | [8] | [9] | [10] | [11] | [12] | [13] | [19] | [15] | [16] | [18]

COC(=O)c1cccc(C(=O)OC)c1
inactive: [1] | [2] | [3] | [4] | [5] | [6] | [7] | [8] | [9] | [10] | [11] | [12] | [13] | [14] | [16] | [18]

Cc1cccc(O)c1
inactive: [1] | [2] | [4] | [5] | [6] | [7] | [8] | [9] | [10] | [11] | [14] | [17]

Nc1ccc(N)c([N+](=O)[O-])c1
inactive: [1] | [2] | [5] | [6] | [7] | [8] | [9] | [10] | [11] | [14] | [15] | [16] | [18]

CC(C)Cc1ccccc1
inactive: [20] | [2] | [3] | [4] | [5] | [6] | [7] | [8] | [9] | [10] | [11]

CCCCCCCC(=O)N(C)C
inactive: [1] | [4] | [5] | [6] | [7] | [8] | [9] | [10] | [11] | [12] | [13] | [14] | [17] | [19] | [15] | [16] | [18]
active: [2] 42.4 µM
